Data taken from PubChem BioAssay (NCI).
About 83,000 compounds went through this panel and 20% of them were active in at least one assay; those are over-represented in the sample as a whole.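 Step 1: grow cells in 96-well plates. Step 2: add test compound at a single concentration. Step 3: incubate 48 h. Step 4: record percent growth.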 Values without a mark were called inactive. The source made the active and inactive calls. The calls were made as follows: active = growth percent below 10; inactive = the rest.

The molecules below were run on OVCAR-5 ovarian (assay: NCI-60 one-dose screen, 48 h (100 = growth as untreated, 0 = no growth, -100 = all killed)). Details: 10 µM unless noted.

In order of rising growth:
1. CCSc1ncnc2c1ncn2C1OC(CO)C(O)C1O (configuration not stated)  29.5%
2. CCCCCCCN(CCCCCCC)C(=N)c1ccnc2ccccc12  34.7%
3. CN(C)CCCCC(C(=O)CBr)(c1ccccc1)c1ccccc1  45.2%
4. O=C(/C=C/c1ccc2ccccc2c1)Nc1ncc(Cc2ccccc2)s1  49.5%
5. COc1ccc2c(c1)c(-c1nc(-c3c[nH]c4ncccc34)cs1)cn2C  55%
6. Cn1cc(-c2nc(-c3c[nH]c4ncccc34)cs2)c2cc(Cl)ccc21  60.3%
7. Cc1ccc2c(c1)c(-c1nc(-c3c[nH]c4ncccc34)cs1)cn2C  68.6%
8. Cn1cc(-c2nc(-c3c[nH]c4ncccc34)cs2)c2cc(Br)ccc21  82.9%
9. O=C(O)/C(=C/c1ccc(O)cc1)c1ccccc1  84.4%
10. CCCCCC1CCCCN1C(=O)OCC (configuration not stated)  94.7%
11. Cn1cccc1/C=C1/SC(=S)N(CCc2ccc(O)cc2)C1=O  95.9%
12. CC(c1ccccc1)N1C(=O)C(C2SC(=S)N(C(C)c3ccccc3)C2=O)SC1=S (configuration not stated)  98.8%
13. Cn1c(=O)c2c(nc(N3CCCC3)n2C)n(C)c1=O  99.1%
14. OCC1OC(n2cnc3c(Cl)ncnc32)CC1O (configuration not stated)  101%
15. CCCC1CCCCN1C(=O)OCC(C)C (configuration not stated)  102%
16. N#CC1=C(N)Oc2c(c(N)nn2-c2ccccc2)C1c1ccc(Cl)cc1 (configuration not stated)  102%
17. COc1ccc(OCC(CO)N2CCN(c3ccccc3)CC2)cc1 (configuration not stated)  103%
18. c1ccc2c(-c3nc(-c4c[nH]c5ncccc45)cs3)c[nH]c2c1  119%

What follows are molecules tested on OVCAR-4 ovarian in the same assay as above. Details: 10 µM unless noted.

In order of rising growth:
1. CN(C)CCCCC(C(=O)CBr)(c1ccccc1)c1ccccc1  12.1%
2. N#C/C(=C\c1ccc(-c2ccc(F)cc2)o1)c1nc(-c2ccco2)cs1  19.2%
3. Cc1ccc(-c2ccc(/C=C(\C#N)c3nc(-c4ccco4)cs3)o2)cc1  28.1%
4. CCSc1ncnc2c1ncn2C1OC(CO)C(O)C1O (configuration not stated)  46.1%
5. CN(CSc1ccc(Cl)cc1)c1ccc(CSc2ccc(Cl)cc2)cc1  67.9%
6. Cn1cccc1/C=C1/SC(=S)N(CCc2ccc(O)cc2)C1=O  89.4%
7. COc1ccc(OCC(CO)N2CCN(c3ccccc3)CC2)cc1 (configuration not stated)  92.4%
8. Cc1oc(-c2ccccc2Cl)cc1C(=O)Nc1ccc(S(N)(=O)=O)cc1  96.8%
9. CC(c1ccccc1)N1C(=O)C(C2SC(=S)N(C(C)c3ccccc3)C2=O)SC1=S (configuration not stated)  97.2%
10. O=C(O)/C(=C/c1ccc(O)cc1)c1ccccc1  98.7%
11. Cn1c(=O)c2c(nc(N3CCCC3)n2C)n(C)c1=O  99.1%
12. O=P(O)(c1ccccc1)c1ccccc1I  102%
13. N=C(N)c1ccc(S(N)(=O)=O)cc1  102%
14. CCCCC(=O)OC1CCCCC1C (configuration not stated)  104%
15. N#CC1=C(N)Oc2c(c(N)nn2-c2ccccc2)C1c1ccc(Cl)cc1 (configuration not stated)  105%
16. CCCCCC1CCCCN1C(=O)OCC (configuration not stated)  105%
17. CC(=O)OC(C)COc1ccc(-c2ccccc2)cc1 (configuration not stated)  106%
18. O=c1[nH]c(=S)[nH]c2nc[nH]c12  107%
19. C#CCC(C)(O)/C=C/C1=C(C)CCCC1(C)C (configuration not stated)  107%
20. CCCCC/C(=C\c1ccccc1)C1OC(C)C(C)O1 (configuration not stated)  108%
21. OCC(CO)(CCl)CCl  109%
22. CCC(CC)C(=O)OC(C)COc1ccc(C(C)(C)C)cc1 (configuration not stated)  113%
23. CCCC1CCCCN1C(=O)OCC(C)C (configuration not stated)  113%
24. OCC1OC(n2cnc3c(Cl)ncnc32)CC1O (configuration not stated)  120%

`COc1ccc(C2(Cl)c3ccccc3N(c3ccccc3)c3ccccc32)cc1` was tested, and the growth was 3.18% (active).
With `O=c1[nH]ncc(Br)c1Br` the growth was -100% (active).
`O=C1C(Cl)=C(Nc2ccc(S(=O)(=O)c3ccc(NC4=C(Cl)C(=O)c5ccccc5C4=O)cc3)cc2)C(=O)c2ccccc21` was tested, and the growth was -84.9% (active).
With `O=C(/C=C/c1ccc2ccccc2c1)Nc1ncc(Cc2ccccc2)s1` the growth was -37.5% (active).
In the case of `CCCCCCCN(CCCCCCC)C(=N)c1ccnc2ccccc12`, the growth is reported as 5.2% (active).
